In ChEMBL document CHEMBL3433997, “St. Jude Leishmania screening dataset” (2016) one finds inhibition data, which are given here for 40 compounds.

In this assay the target is Glucose transporter (Leishmania mexicana) (UniProt O61059). As to the kind of experiment: ST_JUDE_LEISH: Cytotoxicity at 2uM final concentration against transgenic Leishmania Mexicana promastigotes LmGT2 that are glucose transport deficient and complemented with the L. Mexicana glucose transporter 2. Activity is measured by DNA content using SYBR green in vitro. The format is functional.
As to `CCOc1ccc2c(=NN=Cc3ccccc3F)cc(C)[nH]c2c1`, the inhibition – broadly, the change of the read-out against control, counted positive when it falls – was -0.43%.
Consider `C[C@H]1CN(Cc2cccc(-c3cc(CNC(=O)c4cccc(CN5CCN(C/C=C/c6ccccc6)CC5)c4)ccc3F)c2)CCN1`, for which the inhibition worked out at 12.7%.
The result for `CN1CCC(c2cc3c(cc2Br)CCN3C(=O)Nc2ccc(-c3ccncc3)c(Cl)c2)CC1` reads 0.25%; that for `CCOC(=O)C(C#N)NC(=O)C=Cc1ccccc1` (stereo not given), 5.14%; that for `CC(C)CN1CCCN(Cc2cccc(NC(=O)c3ccc(-c4ccccc4)cc3)c2)CC1`, -5.07%.
With `CCCN(Cc1nnc(-c2ccco2)o1)C(=O)C1CCN(c2ncc(C(F)(F)F)cc2Cl)CC1`, the inhibition was determined as 10.8%.
As to `N#Cc1ccccc1C(=O)N(Cc1cncn1Cc1cccc(F)c1)CC1CC1`, the inhibition stood at 8.88%.
Then `C=CCc1cc(Br)ccc1OCCCON1C(N)=NC(N)=NC1(C)C`, with 17.7%.
`COc1ccc(CN2CCC(CNCCc3ccccc3Cl)CC2)cc1`: the inhibition amounted to 12.5%.
For `CC(C)(C)c1ccc(-c2nc3c(ccc4nc(N)nc(N)c43)[nH]2)cc1`, the inhibition is -2.76%.
Then `Cc1ccc(C(=O)Nc2ccc(F)c(F)c2F)cc1S(=O)(=O)N1CCCCC1`, with 0.7%; and `Cc1nn(CC(C)C)c2sc(C(=O)N3CCN(S(=O)(=O)c4ccc(C#N)cc4)CC3)cc12`, with 5.07%.
Then `COc1cccc(NC(=O)Cn2c(C)c(C#N)c3ccccc32)c1`, with 3.36%; and `CCOc1ccc(Nc2nc(N)c3ccccc3n2)cc1`, with 6.25%.
The result for `COCCn1c(SC(C)C(=O)Nc2cc(C(F)(F)F)ccc2Cl)nc2ccccc2c1=O` (stereo not given) reads -0.21%.
Regarding `CN1CCC(C(=O)Nc2ccc(-c3ccc(-c4nc5cc(C(F)(F)F)ccc5[nH]4)s3)cc2)CC1`, the inhibition was -0.16%.
Then `Cc1ccc2[nH]c3ccccc3c(=O)c2c1`, with 1.77%; and `CCc1nonc1NC(=O)c1oc2c(C)c(C)ccc2c1C`, with 7.88%; and `O=C(COc1cccc([N+](=O)[O-])c1)Nc1ccc(-c2nc3ccccc3[nH]2)cc1`, with -1.82%.
Turning to `Cc1cccc2nc(-c3ccc(-c4cccc(CN5CCCC(O)C5)c4)s3)[nH]c12` (stereo not given), the inhibition was determined as 2.93%.
The result for `Cc1cc(N[C@@H](C)C(=O)Nc2ccccc2)nc(NCCc2ccc(F)cc2)n1` reads 1.18%; that for `CCc1ccc(NC(=O)N(CCCN2CCN(C)CC2)Cc2csc(-c3ccc(CNCc4ccccc4)cc3)n2)cc1`, 3.09%.
As for `CC(C)(C)c1ccc(NC(=O)c2ccc(CN3CCCN(Cc4ccc(F)cc4)CC3)cc2)cc1`, the inhibition worked out at 1.74%.
Regarding `O=C(N[C@H]1CCN(Cc2ccc(OCCCN3CCCCC3)cc2)C1)c1ccc2ccccc2c1`, the inhibition amounted to 2.1%.
For the compound `CC(=O)Nc1ncc(C(=O)Nc2cccc(-c3cccc(-c4nc5ccccc5[nH]4)c3)c2)s1`, the inhibition worked out at 6.64%.
As to `COc1cc2nc(SCCCC#N)n(C3CCCCCC3)c(=N)c2cc1OC`, the inhibition turned out to be 2.84%.
Then `O=C(Nc1cccc(C(F)(F)F)c1)NC1CCN(c2ccnc3ccccc23)C1` (stereo not given), with 6.33%.
Then `CCCN(Cc1ccc(OCC)cc1)Cc1cc(=O)c2cc(Cl)ccc2[nH]1`, with 7.1%.
Then `O=c1cc(NCCCNCc2cc(Cl)cc(Cl)c2OCc2ccccc2)[nH]c2ccccc12`, with 4.41%; and `COc1ccc(NC(=O)/C=C/c2ccccc2Cl)cc1OCCN1CCC(N2CCN(C)CC2)CC1`, with 0.87%; and `CN1CCN(CCNc2c3ccccc3nc3c2ccc2ccccc23)CC1`, with 81.5%.
For the compound `CC(C)N(Cc1ccc(-c2ccc(C(F)(F)F)cc2)cc1)C(=O)Cn1c(SCc2cccc(F)c2F)cc(=O)c2cc(CN3CCCCC3)ccc21`, the inhibition turned out to be 3.27%.
For the compound `CS(=O)(=O)c1ccc(CNCc2cccc(-c3cccc(-c4nc5cc(C(F)(F)F)ccc5[nH]4)c3)c2)cc1`, the inhibition was 3.97%.
The result for `CC(C)c1ccc(CN2CCCCC(NC(=O)c3cc(-c4ccccc4Cl)cs3)C2)cc1` (stereo not given) reads -4.09%; that for `Brc1ccccc1CNc1ccnc(NCCn2ccnc2)n1`, 0.03%.
The result for `CCN1CCN(Cc2c(O)ccc3c(=O)c(Oc4cc(C)cc(C)c4)c(C(F)(F)F)oc23)CC1` reads 54.5%.
Then `Cc1cc(-c2ccc(Cl)cc2)c2c(N)c(C(=O)Nc3ccc(F)cc3)sc2n1`, with 0.35%; and `COC1CCC(C(=O)Nc2ccc(-c3cccc(-c4nc5cc(C(F)(F)F)ccc5[nH]4)c3)cc2)CC1` (stereo not given), with 0.65%; and `O=C(Nc1cccc(-c2ccc(-c3nc4ccccc4[nH]3)cc2)c1)c1cnn2cccnc12`, with -0.33%.
For the compound `Fc1ccc2[nH]c(-c3ccc(-c4ccc(CNCC5CCCO5)cc4)cc3)nc2c1` (stereo not given), the inhibition came out at 7.73%.
